Screens from PubChem BioAssay.
Pf Dd2 inh = qHTS Primary assay for Inhibitors of Plasmodium falciparum Dd2 growth in vitro; P. falciparum Dd2 growth, SYBR Green, 72 h; Potency, µM (doses to about 28.9 µM), inactives show at the top dose activity, negative = inhibition, usual class: inhibitors; 120,000 compounds, 4.3% hits; AID 1347417, 2020; active = well fitted inhibition curve with a large enough effect;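 also: plate controls were DMSO vehicle for no effect and reference drug for full effect; nearly all actives have a fitted effect of over 65% in size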
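Readout: SYBR Green fluorescence, 485 nm excitation, 535 nm emission, after ~16 h lysis at 37C. Before that, Dd2-infected red cells (2.5% hematocrit) grew 72 h with compound, 29 uM top final concentration.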
Starred values were filed as active, the others as inactive; i = inactive; [ ] = another dose, or the depositor's remark. Only a selection was taken, and hits are over-represented in it overall. Potency is read from the fitted curve at half-maximal effect.

SMILES	Pf Dd2 inh
Cc1cc(NC(=O)N2CC=C(c3c[nH]c4ccccc34)CC2)ccc1Br	-2.7%
COC(=O)c1ccc2c(=O)n(CCCCCC(=O)N3CCN(c4cc(Cl)ccc4C)CC3)c(=O)[nH]c2c1	10µM*
CC(C)C1=NOC2(CCN(S(C)(=O)=O)CC2)C1	1.3%[44.1 µM]
NCc1ccccc1-c1ccc(OC(F)(F)F)cc1	11.2µM*
CC(=O)Nc1ccc(C(O)[C@H]2COCC(=O)N2Cc2ccccc2F)cc1 (stereo partly specified)	0.0%[44.1 µM]
O=C(N[C@@H]1CN(Cc2cc(F)cc(F)c2)C[C@H]1CO)c1ccccc1	10µM*
CCN(CCCNC(=O)CC1=C2CCCCC2NC1=O)c1ccccc1 (stereo unspecified)	-27.1%
CCc1ccc(NC(=O)CC(c2cc(OC)c(OC)c(OC)c2)N2Cc3ccccc3C2=O)cc1 (stereo unspecified)	-19.4%
COc1cccc(C(=O)NCCn2ccn3nc(-c4ccc(C)cc4C)cc3c2=O)c1OC	i
CCC1c2nccn2CCCN1C(=O)COC (stereo unspecified)	28.8%
COC(=O)[C@@H]1Cc2c([nH]c3ccccc23)[C@H]2C[C@@H](NCCO)C[C@@H](c3ccc(F)cc3)N21	i
CCOc1ccc(C(=O)Nc2ccc(NC(=O)c3ccccc3)cc2)cc1Br	56.0%
Cc1nccn1CCNC(=O)CCC[C@H]1NC[C@@H]2C[C@H]1CN(Cc1ccccc1)C2	3.55µM*
Cc1ccc(C(=O)N2CCC3(CCCN(C4CCOCC4)C3=O)C2)cc1F (stereo unspecified)	-10.6%
COc1cccc([C@@H]2CCN(Cc3ccc(NC(C)=O)cc3)C[C@H]2O)c1	-7.4%
CN(C)CCNC(=O)c1nc2nc(-c3ccccc3)c(Nc3ccc(F)cc3)cc2n1C	7.08µM*
O=C([C@@H]1C[C@H](F)CN1C(=O)c1ccccc1)N1CCCCC1	27.0%
COc1ccc(-c2ccnc(N[C@H]3CO[C@H]4[C@@H]3OC[C@@H]4NC(=O)Nc3cccc(C#N)c3)n2)cc1	-29.2%
CC(C)C[C@@H]1N[C@H](C(=O)NC2CCC2)Cc2cn(Cc3nccn3C)c3cccc1c23	10µM*
COc1cccc(CN2C[C@@H](CO)[C@H](NC(=O)C3CCC3)C2)c1	-14.8%
N#Cc1ccc(C(=O)N2CCCC(n3cc(-c4nc(-c5ccccc5)no4)nn3)C2)cc1 (stereo unspecified)	4.47µM*
CCc1nc2c(c(-c3ccc(Cl)cc3)n1)CCN(C(=O)c1ccccn1)CC2	-3.1%
CC(C)C(=O)NCC1CN(Cc2ccccc2)C(=O)c2c(ccnc2-c2ccc(OCC(=O)O)cc2)O1 (stereo unspecified)	1.12µM*
CS(=O)(=O)N1CCCN(C(=O)c2ccsc2)CCNC(=O)CC1c1ccccc1 (stereo unspecified)	2.7%
CC(=O)Nc1nc2n(n1)C(c1ccc(F)cc1)C=C(c1ccc(Cl)cc1)N2 (stereo unspecified)	10µM*
SMILES	Pf Dd2 inh
O=C(CC1N=C2c3ccccc3N=C(SCc3ccccc3F)N2C1=O)NCc1cccs1 (stereo unspecified)	i
O=C(Cc1c[nH]c2ncc(-c3ccccc3)cc12)NCCc1ccccc1	i
COc1cc(-c2onc(C)c2C(=O)NC2Cc3ccccc3C2)cc(OC)c1OC	i
COc1cc(CCC(=O)N2CCc3n[nH]c(=O)n3CC2)on1	i
O=C(C1CCCCC1)N1CC[C@H](c2nc3ccc(C(F)(F)F)cc3[nH]2)C1	i
Cc1ccc(-c2cc3c(=O)n(CCNC(=O)c4ccccc4F)ccn3n2)cc1C	i
O=C(c1ccoc1)N1CC[C@@H]2[C@@H](CCC(=O)N2CCc2cnc[nH]2)C1	-10.1%
CCOCCCNCc1ccc(-c2ccccc2)o1	11.2µM*
O=C(c1ccc2c(c1)OCO2)N1CCC2(CC1)COc1ccccc1CN2	1.26µM*
O=C(NCC1CCN(Cc2ccccc2Cl)CC1)c1cc2ccc3cccnc3c2[nH]1	7.94µM*
COc1cc(F)ccc1-c1cc(-c2cn[nH]c2)c2cncn2c1	i
O=C(c1ccn[nH]1)N1C[C@@H](COCC2CC2)[C@H](c2ccccn2)C1	17.1%
CC(CCc1ccccc1)NC(=O)CC(c1cccc2c1OCO2)c1c[nH]c2ccccc12 (stereo unspecified)	-15.2%
COCCNc1nc2c(S(=O)(=O)c3ccc(C)c(C)c3)nnn2c2ccc(Cl)cc12	11.8%
COC(=O)[C@@H]1Cc2ncn(Cc3ccc(OC)cc3)c2CN1C(=O)c1ccc(F)cc1	-40.2%[44.1 µM]
Cc1nc(C)c(C(=O)N2C[C@@H](Oc3ccccc3)C[C@H]2C(=O)NC2CC2)s1	-4.0%
O=C(CN1C(=O)COc2ccc(C(=O)COc3ccc(Cl)cc3F)cc21)NC1CCCCC1	5.4%
CS(=O)(=O)N1CCCC(C(=O)Nc2ccc(F)cc2F)CCNC(=O)CC1 (stereo unspecified)	8.4%
O=C(Cn1ccn2nc(-c3ccc(F)cc3)c(CO)c2c1=O)N1CCC(Cc2ccccc2)CC1	i
CCc1nnc2ccc(N3CCN(C)CC3)nn12	-1.0%
Cc1nc(CN2C(=O)OC3(CCN(C(=O)c4cccnc4)CC3)C2(C)c2ccccc2)cs1 (stereo unspecified)	-19.0%
O=C(COc1ccc(Cl)cc1Cl)Nc1cccc2cccnc12	10.9%
COc1ccc(-c2cn3c(n2)sc2cc(C(=O)NCc4ccccc4)ccc23)cc1	16.1%
CCOCCn1c(=O)[nH]c2cc(C(=O)N(C)Cc3cnn(C)c3)ccc21	-8.6%
Cc1nn(CC(=O)N2CCN(c3ccc(F)cc3)CC2)c(=O)c2nc(C(C)C)sc12	i
SMILES	Pf Dd2 inh
COC(=O)c1ccccc1NC(=O)O[C@@H]1CO[C@H]2[C@@H]1OC[C@@H]2Nc1nccc(-c2ccc(N(C)C)cc2)n1	5.01µM*
COc1ccc(CN2CC3(C2)NC(=O)c2ccccc2O3)cc1	-6.5%[44.1 µM]
CCC(=O)N1CCC2(CC1)CC(C(=O)N1CCOCC1)N(C)C2 (stereo unspecified)	-12.4%
CCCN1CCc2[nH]cnc2C12CCN(C(=O)C1COc3ccccc3O1)CC2 (stereo unspecified)	-21.6%
O=[N+]([O-])c1ccc(O)c(-c2ccnc3cc(-c4ccccc4)nn23)c1	10µM*
O=C(NC1CC(=O)N(Cc2ccccc2C(F)(F)F)C1)c1cscn1 (stereo unspecified)	-18.2%
CC(C)CN1C(=O)CCc2cc(NC(=O)c3c(F)cccc3F)ccc21	-21.1%
COc1ccc(-c2ccc(CN)cc2)cc1	-12.4%[44.1 µM]
CCOC(=O)C1CCN(C(=O)c2c[nH]c3ncccc23)CC1	-0.1%[44.1 µM]
O=C(C1CCCC1)N1CCC(CCOc2ccc(F)cc2)C1 (stereo unspecified)	i
CC(=O)N1CCC2(CC1)OC(=O)N(Cc1ccccc1F)C2(C)c1ccccc1 (stereo unspecified)	i
CCc1ccc(OCC2c3cc(OC)c(OC)cc3CCN2C(=O)c2ccc(S(=O)(=O)N3CCCC3)cc2)cc1 (stereo unspecified)	11.2µM*
COC(=O)c1cncc(N2CCCC3(CCC(=O)N(Cc4ccccc4)C3)C2)n1 (stereo unspecified)	5.6%
C=CCCC(CN1CCSCC1)Oc1nc(OC)cc(OC)n1 (stereo unspecified)	-18.2%
O=C(N[C@H]1CCN2C(=O)N(c3ccc(F)c(Cl)c3)C(=O)[C@@H]2C1)c1cccs1	i
COc1ccccc1-c1ccc2ncc(Nc3ccc(C(N)=O)cc3)n2n1	i
CC(=O)N1Cc2ccccc2CC2(CCN(Cc3ccccn3)C2)C1 (stereo unspecified)	-13.1%
